Many of the other results were omitted from the sample, so hits are more common in it than they were.
Shiga toxin inh: Shiga toxin inhibition. inhibition, % at 38.7 µM. 290,000 compounds, 9.2% hits. AID 2315. Vero cells, Shiga toxin protein synthesis inhibition reporter; in the data active = inhibition mostly above about 28%, no sharp cut-off; inactive = mostly below about 43%; also: 0% is about no effect
CHX counter: counter-screen hit for Shiga toxin inhibitors, cycloheximide; cell reporter, cycloheximide protein synthesis inhibition counterscreen; max response, %; 300,000 compounds, 12% hits; in the data active = max response mostly above about 13%, no sharp cut-off; inactive = mostly below about 14%; also: read at 38.3 µM for the half of the compounds with a filed dose; 0% is about no effect
RE007 growth inh: less growth of the S. pombe RE007 Vpr strain. S. pombe RE007 Vpr strain, BacTiter-Glo ATP luminescence, 24 h. Potency, µM (top dose mostly 92.2 µM), without a hit: at the top dose activity change, negative = less growth, most hits filed as inhibitors. 360,000 compounds, 0.21% hits; active = well fitted falling curve with a large enough effect; inconclusive = small, poorly fitted or top-dose-only effect; inactive = no such curve, though single readings can be large or run the other way; also: potency is read from the fitted curve at half-maximal effect; % is scaled to controls: 0 for no effect and ±100 for the full control effect; nearly all actives have a fitted effect of over 50% in size
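Fission yeast RE007 carrying one integrated HIV-1 vpr copy, seeded at OD 0.01 in PMG+AL medium with 23 nL pinned compound. Grown 24 h at 30 degrees; viability read by BacTiter-Glo luminescence after 5 min.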
Tb PYK inh: T. brucei pyruvate kinase inhibition. Q57TT1. TbPYK enzyme, Kinase-Glo Plus ATP luminescence, 45 min. Potency, µM (doses to about 76.8 µM), for inactives: at the highest dose activity, negative = inhibition, most hits filed as inhibitors. 410,000 compounds, 0.12% hits. AID 624173; also: potency is read from the fitted curve at half-maximal effect; % is scaled to controls: 0 for no effect and ±100 for the full control effect; nearly all actives have a fitted effect of over 50% in size
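Activity of T. brucei pyruvate kinase was followed by Kinase-Glo Plus luminescence after the enzyme reacted 45 min at room temperature with 130 uM ADP (final) and substrate. Test compounds were added before ADP at multiple concentrations.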
LmPK inhibitor: inhibitors of Leishmania mexicana pyruvate kinase | Potency, µM (series often up to 57.5 µM), without a hit: top-dose activity change, negative = inhibition, actives largely listed as inhibitors | purified LmPK, Kinase-Glo ATP luminescence, 1 h | AID 1721 | Q27686 | 290,000 compounds, 0.37% hits; also: potency is read from the fitted curve at half-maximal effect; % is scaled to controls: 0 for no effect and ±100 for the full control effect
Target sequence (Q27686 whole entry, looked up): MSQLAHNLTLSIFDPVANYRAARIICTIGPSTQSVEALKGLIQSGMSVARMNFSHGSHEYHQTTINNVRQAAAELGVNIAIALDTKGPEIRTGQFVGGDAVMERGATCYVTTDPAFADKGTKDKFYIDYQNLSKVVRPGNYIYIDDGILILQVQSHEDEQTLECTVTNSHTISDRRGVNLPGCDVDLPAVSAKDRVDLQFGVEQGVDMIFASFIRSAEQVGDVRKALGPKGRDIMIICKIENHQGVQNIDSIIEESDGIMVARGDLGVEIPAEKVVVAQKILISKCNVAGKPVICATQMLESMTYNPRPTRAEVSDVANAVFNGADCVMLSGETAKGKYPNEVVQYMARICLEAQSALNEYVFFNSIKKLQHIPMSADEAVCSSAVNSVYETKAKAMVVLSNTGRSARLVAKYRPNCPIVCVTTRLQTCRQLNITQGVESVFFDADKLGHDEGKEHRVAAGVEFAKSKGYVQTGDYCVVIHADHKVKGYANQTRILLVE
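ATP generated from ADP (0.1 mM) and PEP (0.5 mM) by 0.1 nM LmPK over 1 h at room temperature (pH 7.2 imidazole buffer) was detected by coupled luciferase luminescence. Values were normalized to uninhibited and no-enzyme wells.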
Giardia FBPA inh-1: Giardia lamblia aldolase inhibition. 290,000 compounds, 0.71% hits. purified Giardia FBPA. Potency, µM (doses to about 59.6 µM), inactives show at the top dose activity, negative = inhibition, actives largely listed as inhibitors. A8B2U2; also: potency is read from the fitted curve at half-maximal effect; % is scaled to controls: 0 for no effect and ±100 for the full control effect; nearly all actives have a fitted effect of over 55% in size
Target sequence (A8B2U2 whole entry, looked up): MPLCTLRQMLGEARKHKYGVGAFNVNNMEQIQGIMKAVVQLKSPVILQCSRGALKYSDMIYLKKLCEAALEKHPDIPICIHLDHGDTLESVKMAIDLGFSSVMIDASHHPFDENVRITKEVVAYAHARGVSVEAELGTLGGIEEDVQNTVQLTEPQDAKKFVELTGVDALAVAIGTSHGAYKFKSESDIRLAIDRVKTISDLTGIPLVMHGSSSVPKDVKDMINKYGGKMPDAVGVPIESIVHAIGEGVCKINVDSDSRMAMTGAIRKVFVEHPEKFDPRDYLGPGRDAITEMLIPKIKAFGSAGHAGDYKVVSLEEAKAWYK
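Giardia FBPA (40 nM reagent) was preincubated 10 min at RT with compound (up to 57.5 uM final), then substrate plus GAPDH/TPI/NAD/arsenate coupling system with diaphorase/resazurin was added; resorufin fluorescence (525/598 nm) was read after 20 min.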
Giardia growth: Giardia lamblia growth inhibition; shares compounds with Giardia FBPA inh-1; Giardia lamblia trophozoite growth inhibition; Potency, µM (highest dose often 57.5 µM), without a hit: at the highest dose activity change, negative = inhibition, actives largely listed as inhibitors; 1,500 compounds, 5% hits;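 also: potency is read from the fitted curve at half-maximal effect; trophozoites exposed to compound for 48 h at 37 °C; % is scaled to controls: 0 for no effect and ±100 for the full control effect; nearly all actives have a fitted effect of over 70% in size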
Mammal cell tox: counter-screen for Giardia aldolase inhibitors: mammalian cell toxicity | shares compounds with Giardia FBPA inh-1 | mammalian cell viability counter-screen, qHTS | Potency, µM (titrated, usually from 57.5 µM), for the others: at the highest dose viability change, negative = toxicity, actives largely listed as inhibitors | 1,500 compounds, 4% hits | AID 2786;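 also: Chinese hamster ovary cells used as mammalian cytotoxicity surrogate; viability measured as cellular ATP by luminescence; potency is read from the fitted curve at half-maximal effect; compound exposure lasted 48 h before reading; % is scaled to controls: 0 for no effect and ±100 for the full control effect; nearly all actives have a fitted effect of over 60% in size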
Giardia FBPA inh-2: confirmation of Giardia fructose-bisphosphate aldolase inhibitors; 1,500 compounds, 5% hits; shares compounds with Giardia FBPA inh-1; purified Giardia aldolase enzyme activity, qHTS; Potency, µM (top dose mostly 57.5 µM), for the others: top-dose activity change, negative = inhibition, actives largely listed as inhibitors; also: potency is read from the fitted curve at half-maximal effect; % is scaled to controls: 0 for no effect and ±100 for the full control effect; nearly all actives have a fitted effect of over 45% in size
Rabbit FBPA inh: blocks rabbit muscle aldolase in Giardia aldolase selectivity test; 1,500 compounds, 4% hits; AID 2794; shares compounds with Giardia FBPA inh-1; Rabbit muscle FBPA enzyme inhibition, selectivity counter-screen; Potency, µM (titrated, usually from 57.5 µM), for inactives: at the highest dose activity, negative = inhibition, hits mostly inhibitors; also: potency is read from the fitted curve at half-maximal effect; % is scaled to controls: 0 for no effect and ±100 for the full control effect; nearly all actives have a fitted effect of over 60% in size
GAPDH coupling: GAPDH inhibition flagged for Giardia aldolase hits. shares compounds with Giardia FBPA inh-1. GAPDH coupling enzyme counterscreen, biochemical, qHTS. Potency, µM (doses to about 57.5 µM), without a hit: top-dose activity change, negative = inhibition, most hits filed as inhibitors. 1,500 compounds, 6% hits. AID 2795; also: potency is read from the fitted curve at half-maximal effect; % is scaled to controls: 0 for no effect and ±100 for the full control effect; nearly all actives have a fitted effect of over 55% in size
An asterisk follows results filed as active; [ ] = remark or other dose. Unless noted, calls follow the shape of the dose curve; as a rule, active = well fitted curve in the direction sought with a large enough effect; inconclusive = small, poorly fitted or top-dose-only effect, or another doubt; inactive = no such curve, though single readings can be large; an effect the other way counts as inactive or inconclusive.

`O=C(NCc1ccc2c(c1)OCO2)C1CCN(Cc2cnn(-c3ccccc3)c2-n2cccc2)CC1` gave Shiga toxin inh 7, CHX counter -2, RE007 growth inh 4%, Tb PYK inh -8%, LmPK inhibitor 8% and Giardia FBPA inh-1 -1%.
For C=CCNC(=S)N/N=C1\CCS(=O)(=O)c2ccccc21 the results were Shiga toxin inh 13, CHX counter 3, RE007 growth inh -12%, Tb PYK inh 2%, LmPK inhibitor 1%, Giardia FBPA inh-1 7.1µM*, Giardia growth -19%, Mammal cell tox 12%, Giardia FBPA inh-2 12%, Rabbit FBPA inh 8% and GAPDH coupling 5%.
For Cc1ccc(CCNC(=O)c2cc3ccccn3n2)cc1 the results were Tb PYK inh -3%.
`CC(=O)c1ccc(NC(=O)Cn2c3ncccc3c(=O)n2-c2ccc(C)cc2)cc1` gave Tb PYK inh 4%.
`CCOc1cc(/C=C2\SC(N)=NC2=O)ccc1O` gave Shiga toxin inh 14, CHX counter 4, RE007 growth inh 20%, Tb PYK inh -20%, LmPK inhibitor -7%, Giardia FBPA inh-1 7.9µM*, Giardia growth -14%[10.4 µM], Mammal cell tox -4%, Giardia FBPA inh-2 -12%, Rabbit FBPA inh -1% and GAPDH coupling 1%.
O=C(NNC(=O)c1cnccn1)c1ccc(Cl)cc1 was read as Shiga toxin inh 23, CHX counter 22*, RE007 growth inh -2%, Tb PYK inh 4%, LmPK inhibitor 2%, Giardia FBPA inh-1 13µM*, Giardia growth -5%[10.4 µM], Mammal cell tox -4%, Giardia FBPA inh-2 -5%, Rabbit FBPA inh 5% and GAPDH coupling 3%.
`Cc1ccc(Nc2nc(C)cc(C)n2)c(C(=O)O)c1` gave Tb PYK inh 2%.
For O=[N+]([O-])c1ccc(O)c(/C=N/NC2=NS(=O)(=O)c3ccccc32)c1 the results were Shiga toxin inh 1, CHX counter 10, RE007 growth inh -9%, Tb PYK inh -24%, LmPK inhibitor -6%, Giardia FBPA inh-1 8.9µM*, Giardia growth -6%[38.3 µM], Mammal cell tox -14%, Giardia FBPA inh-2 inconclusive, Rabbit FBPA inh 1% and GAPDH coupling -16%.
Screening CC1CCCN(c2nc(NCc3ccco3)nc(N)c2[N+](=O)[O-])C1 (stereo not given) returned Shiga toxin inh 0, CHX counter 3, RE007 growth inh -7%, Tb PYK inh 2%, LmPK inhibitor 6% and Giardia FBPA inh-1 10%.
Screening COC(=O)[C@@H]1C[C@@H]2CC[C@@H](O)C[C@@H]2N1Cc1ccc(N2CCOCC2)cc1 returned Giardia FBPA inh-1 -16%.
Screening Cc1ccc(-c2nnc(SCC(=O)NC3CCCC3)nc2-c2ccc(C)cc2)cc1 returned Tb PYK inh 6%.
Screening CC(=O)N1CCC(=NNc2nc3ccccc3[nH]2)CC1 returned Shiga toxin inh 35*, CHX counter 31*, RE007 growth inh 6%, Tb PYK inh 6%, LmPK inhibitor -4%, Giardia FBPA inh-1 18µM*, Giardia growth inconclusive, Mammal cell tox 0%, Giardia FBPA inh-2 -10%, Rabbit FBPA inh -6% and GAPDH coupling 3%.
For COc1cccc(CN(C)CC(=O)Nc2cccc3ccccc23)c1 the results were Shiga toxin inh -11, CHX counter -2, RE007 growth inh -17%, Tb PYK inh -7%, LmPK inhibitor 1%, Giardia FBPA inh-1 18µM*, Giardia growth 2%[10.4 µM], Mammal cell tox -9%, Giardia FBPA inh-2 2%, Rabbit FBPA inh 5% and GAPDH coupling 8%.
Screening COc1cc(C(=O)NCCc2ccc(F)cc2)ccc1OCC(=O)N1CCOCC1 returned RE007 growth inh 39% and Tb PYK inh 1%.
Screening CCOC(=O)C1CCCN(C/C=C/c2ccccc2)C1 (stereo not given) returned Shiga toxin inh -7, CHX counter -3, RE007 growth inh -2%, Tb PYK inh 3%, LmPK inhibitor -2%, Giardia FBPA inh-1 16µM*, Giardia growth 67%, Mammal cell tox 14%, Giardia FBPA inh-2 11%, Rabbit FBPA inh 10% and GAPDH coupling -1%.
CCCNc1ncccc1C(N)=O was read as Shiga toxin inh -9, CHX counter -7, RE007 growth inh 6%, Tb PYK inh 1%, LmPK inhibitor 1% and Giardia FBPA inh-1 12%.
For S=C(Nc1ccccc1)Nn1cnnc1 the results were Shiga toxin inh -22, CHX counter 1, Tb PYK inh -26%, LmPK inhibitor -5%, Giardia FBPA inh-1 13µM*, Giardia growth inconclusive, Mammal cell tox -13%, Giardia FBPA inh-2 4%, Rabbit FBPA inh 5% and GAPDH coupling 8%.
`Cc1ccc(Nc2cc(C)c3c(O)cccc3n2)cc1C` gave Shiga toxin inh 76*, CHX counter 46*, RE007 growth inh -10%, Tb PYK inh -9%, LmPK inhibitor -2%, Giardia FBPA inh-1 inconclusive, Giardia growth 6%[38.3 µM], Mammal cell tox -1%, Giardia FBPA inh-2 inconclusive, Rabbit FBPA inh inconclusive and GAPDH coupling 21µM*.
COCCNC(=O)c1csc(Nc2cccc3ccccc23)n1 was read as Shiga toxin inh 6, CHX counter 6, RE007 growth inh -8%, Tb PYK inh 0%, LmPK inhibitor -1% and Giardia FBPA inh-1 -4%.
`S=c1[nH]nc(-c2ccccn2)n1/N=C/c1c(Cl)cccc1Cl` gave Shiga toxin inh -3, CHX counter -1, RE007 growth inh 3%, Tb PYK inh -41%, LmPK inhibitor 16%, Giardia FBPA inh-1 6.3µM*, Giardia growth -9%[38.3 µM], Mammal cell tox 6%, Giardia FBPA inh-2 -5%, Rabbit FBPA inh -9% and GAPDH coupling -3%.
Screening CC(NC(=O)CN1C(=O)COc2ccc(Cl)cc21)c1ccccc1 (stereo not given) returned Tb PYK inh 0%.

Screening data as filed in PubChem.
